# The whole screen tested about 410,000 compounds, of which about 5,000 (1.2%) were called active. Roughly 13% stayed inconclusive and do not appear here. Calls follow the shape of the dose curve; as a rule, active = well fitted inhibition curve with a large enough effect; inconclusive = small, poorly fitted or top-dose-only effect; inactive = no such curve, though single readings can be large or run the other way. For the sample, actives were picked, then their nearest neighbours and some compounds at random.
# Assay: qHTS for Inhibitors of TGF-b; also: nearly all actives have a fitted effect of over 65% in size
# Conditions: HepG2 CAGA-GFP TGF-b/SMAD3 reporter, GFP fluorescence, 18 h, TGF-beta stimulated, 500 pg/mL final; series mostly up to 46.1 µM; activity, negative = inhibition: at the top concentration
# Method in brief: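 Smad-responsive CAGA-GFP expression was quantified in HEPG2 cells exposed to compounds and 500 pg/mL final TGF-beta for 18 h at 37 degrees C; unstimulated wells defined full inhibition.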
# % is scaled to controls: 0 for no effect and ±100 for the full control effect; potency is read from the fitted curve at half-maximal effect.
SMILES,"activity, negative = inhibition",Potency
COc1ccc(-c2nnc(SCC(=O)Nc3ccc(C(C)C)cc3)nc2-c2ccc(OC)c(OC)c2)cc1OC,0.381% (inactive),
O=C(Cc1cccs1)NCc1cccc(C(F)(F)F)c1,32.4% (inactive),
CCCN(CCC)S(=O)(=O)c1ccc(C(=O)Nc2sc3c(c2C(=O)OC)CCN(CC)C3)cc1,-14.9% (inactive),
COc1ccc(-c2c(-c3ccc(OC)cc3O)nc(C)nc2C(F)(F)F)cc1,-4.38% (inactive),
CC(=O)c1ccc(NC(c2ccc(F)cc2)c2nnc(-c3ccccc3)o2)cc1 (stereo unspecified),0.279% (inactive),
CCOc1ccccc1NC(=O)Cn1c(=O)n(Cc2ccccc2)c(=O)c2c(C)c(C(=O)N(C)C)sc21,-4.55% (inactive),
ClC/C=C/C[n+]1ccccc1Cl,-3.54% (inactive),
O=C(NCCCN1CCOCC1)c1cc(-c2ccccc2F)no1,-4.7% (inactive),
O=C(Cn1nc(Cc2cccnc2)c2ccccc2c1=O)NCC1CCCO1 (stereo unspecified),0.32% (inactive),
O=C(COC(=O)C1CCCO1)Nc1nc(-c2ccc(F)cc2)cs1 (stereo unspecified),-6.26% (inactive),
COc1ccc2c(c1)c(=Cc1ccc(N(C)C)cc1)c1cc(-c3ccccc3)[n+](C)n12,,5.01 µM (active)
COc1ccc(S(=O)(=O)NCCOc2ccccc2)cc1F,16.2% (inactive),
CCCn1ccc2c(OCC(=O)NCc3ccc(F)cc3)cccc2c1=O,-35.8% (inactive),
CCCCC(CCCC)c1ccc(C=Nc2ccc(/C=C/c3ccnc4ccccc34)cc2)cc1,-15.9% (inactive),
O=C1O/C(=C\c2ccc(O)cc2)C(O)=C1c1ccc(O)cc1,5.93% (inactive),
COc1cc(OC)c(NC(=O)c2cnc(N3CCCC3)nc2C)cc1Cl,-12.2% (inactive),
COc1cccc2sc(N(CCCN(C)C)C(=O)C(c3ccccc3)c3ccccc3)nc12,,12.6 µM (active)
CN(C)c1nc(=Nc2cccc(Cl)c2)ss1,,0.282 µM (active)
CCn1c(=O)c2cc(C(=O)Nc3cccc(C(C)=O)c3)sc2c2ccccc21,36.2% (inactive),
CCOc1ccc(CNC(=O)CCc2c(C)nn(-c3ccc(N4CCCCC4)nn3)c2C)cc1,-29.5% (inactive),
O=C(Nc1ccc(Br)cn1)c1ccc([N+](=O)[O-])o1,,10 µM (active)
COc1cccc(Nc2nc3ccccc3c3nncn23)c1,-9.39% (inactive),
CC(C)(C)c1ccc(C(=O)Nc2ccc3c(c2)CCCN3C(=O)c2cccs2)cc1,30.1% (inactive),
CCCC(=O)Nc1ccc2oc(-c3ccc(O)c(Br)c3)nc2c1,0.0308% (inactive),

SMILES,"activity, negative = inhibition",Potency
CCOc1ccc(CCN2C(=S)N([C@@H](CC(C)C)CN3CCC[C@@H]3CN3C(=S)NC[C@@H]3Cc3ccc(O)cc3)C[C@@H]2Cc2ccc(O)cc2)cc1,,11.2 µM (active)
Cc1noc(C)c1S(=O)(=O)Nc1cc(C(F)(F)F)ccc1N1CCOCC1,-7.13% (inactive),
COc1ccc(C2C(=O)N(C3CCCCCC3)CC(=O)N2CCc2ccc(Cl)cc2)cc1OC (stereo unspecified),-0.397% (inactive),
CCc1ccc(-n2nnc(-c3nc(-c4ccccc4)no3)c2C)cc1,-34.3% (inactive),
CC(C)c1cc(C(=O)NC2CCCCCC2)c2ccccc2n1,-0.515% (inactive),
CCOC(=O)c1ccc(N2C(=O)c3n[nH]c(-c4ccco4)c3C2c2ccc(O)cc2)cc1 (stereo unspecified),,15.8 µM (active)
CCOc1ccc(N(CC)S(=O)(=O)N2CCCC(C(=O)NCc3ccc(Cl)cc3)C2)cc1 (stereo unspecified),,17.8 µM (active)
CCOC(=O)c1c(C)[nH]c(CCC(=O)NCCCN2CCN(c3cc(C)ccc3C)CC2)c1C,-20.3% (inactive),
O=C(Cc1ccc(Cl)cc1)c1ccccc1,12.7% (inactive),
COc1cc(C(=O)N2CCN(c3ccc(Nc4ccc(C)cc4)nn3)CC2)cc(OC)c1OC,-7.49% (inactive),
CC1=C(C(=O)N(C)C)CC(CC(=O)NCCc2ccccn2)C(=O)N1CCC1=CCCCC1 (stereo unspecified),8.09% (inactive),
COc1ccc(-c2cc(NC=O)c3ncc(-c4cccc(C(=O)N(C)C)c4)n3c2)c(OC)c1,4.36% (inactive),
C[C@@H](CN1CCC[C@H]1CN1C(N)=NC[C@@H]1Cc1ccccc1)N1C[C@@H](Cc2ccccc2)N(CCCC2CCCC2)C1=N,4.53% (inactive),
COc1cccc(CN2CCC(C(=O)NC(c3ccc4c(c3)OCO4)c3ccccn3)CC2)c1 (stereo unspecified),-6.59% (inactive),
CCc1nc2c(OCc3ccc(C(=O)OC)cc3)cccn2c1N(C)C(=O)C(C)C,-7.08% (inactive),
COc1cc(C(=O)CCc2ccc3c(c2)OCO3)cc(OC)c1OC,5.53% (inactive),
Cc1ccccc1CCNC(=O)C1CCN(c2nc3ccccc3nc2C(F)(F)F)CC1,-5.82% (inactive),
COC(=O)c1ccc(OCC(=O)NC(C)(C)C)cc1,4.89% (inactive),
COc1ccc(N(Cc2ccc(N(C)C)cc2)C(=O)c2ccc(S(C)(=O)=O)cc2)cc1,5.12% (inactive),
OCC1OC(n2cnc3c(N4CCCC4)ncnc32)C(O)C1O (stereo unspecified),,2.82 µM (active)
COc1ccc2c(c1)Cc1sc(NC(=O)c3ccccc3Br)nc1-2,,7.08 µM (active)
O=C(NNC(=O)C(O)c1ccccc1)NC1CCCCC1 (stereo unspecified),20.3% (inactive),
COCCNC(=O)CSc1c(C)cnc2c1c(=O)n(C)c(=O)n2C,17.4% (inactive),
Cc1ccc(S(=O)(=O)N/N=C(\c2ccccc2)C2CC2)cc1,10.5% (inactive),

SMILES,"activity, negative = inhibition",Potency
S=c1[nH]c(=S)c2n[nH]nc2[nH]1,4.69% (inactive),
Cc1nn(-c2ccc(N3CCCCC3)nn2)c(C)c1CCC(=O)NCc1ccc(F)cc1,-26.8% (inactive),
CCCc1nn2c(=O)cc(COC(=O)c3ccc(NC(=O)COc4ccc(F)cc4)cc3)nc2s1,-0.265% (inactive),
COc1ccc(CN2CCCC(N3CCc4ccccc4C3)C2)c(O)c1 (stereo unspecified),-14.6% (inactive),
CNC(=O)COc1ccc(S(=O)(=O)Nc2ccccc2)cc1,3.64% (inactive),
COc1ccc(CNC(=O)C[C@H]2C[C@H](C(=O)N3CCOCC3)[C@@]3(CCC4CCCC4)c4[nH]c5ccc(Cl)cc5c4CCN3C2=O)cc1OC,,1.78 µM (active)
CSc1ccc(NC(=O)Cn2nnnc2-c2ccccc2F)cc1,-20.5% (inactive),
COc1ccc(N=C2SC(C(=O)Nc3ccc(F)cc3)CC(=O)N2C)cc1 (stereo unspecified),3.67% (inactive),
COc1ccc(N2C(=O)CSC23C(=O)N(Cc2cccc(F)c2)c2ccccc23)cc1Cl (stereo unspecified),0.856% (inactive),
Cc1noc(C)c1COc1ccc(C(=O)NCCOc2ccccc2)cc1,-6.19% (inactive),
CCOc1ccc(N(CC)C(=O)c2noc3c2COc2ccc(C)cc2-3)cc1,-5.87% (inactive),
Cc1ccc(C)n1NC(=O)c1ccc([N+](=O)[O-])cc1,-1.59% (inactive),
COc1c(O)ccc2c1CN1CCc3cc4c(cc3C1C2)OCO4 (stereo unspecified),,14.1 µM (active)
CC(C)OCCCn1c(SCC(=O)c2ccccc2)nc2c(sc3ccccc32)c1=O,-15.3% (inactive),
Cc1c(C=O)c2ccccc2n1CCOc1ccccc1,-28.7% (inactive),
O=C(NCc1ccccc1)c1ccc2c(c1)nc1n2CCCCC1,-14.4% (inactive),
Cc1ccc(C(=O)/C=C/Nc2ccc(S(=O)(=O)Nc3onc(C)c3C)cc2)cc1,0% (inactive),
COc1ccccc1CNc1ccc(-c2nc(-c3ccccc3C)no2)cc1[N+](=O)[O-],-9.17% (inactive),
CCOc1c2ccc(C(=O)NCc3ccc4c(c3)OCO4)cc2nn1C,-8.29% (inactive),
Cc1onc(-c2c(F)cccc2Cl)c1C(=O)Nc1cccc(S(=O)(=O)N2CCCCC2)c1,5.34% (inactive),
Cc1ccc(NC(=O)c2nc(S(=O)(=O)Cc3cccc(C)c3)ncc2Cl)cc1,,3.16 µM (active)
COc1ccc(NC(=O)CN2C(=O)NC(C)(c3ccccc3)C2=O)cn1 (stereo unspecified),4.02% (inactive),
CCc1ccc(NC(=O)N2CCN(C(=O)c3nsc4ccccc34)CC2)cc1,0% (inactive),
COc1ccc(OCC(=O)Nc2cccc(C(=O)OCc3cc(=O)n4nc(C)sc4n3)c2)cc1,0.41% (inactive),

SMILES,"activity, negative = inhibition",Potency
C[C@@H](NC(=O)OC(C)(C)C)c1nnc(S(=O)(=O)Cc2ccccc2)o1,,14.1 µM (active)
Cc1ccn2c(-c3csc(Nc4ccc(C(=O)O)cc4)n3)c(C)nc2c1,-5.02% (inactive),
Cc1ccc(C=O)cc1Cl,4.35% (inactive),
COc1cc(Nc2nc3ccc(Cl)cc3n3cnnc23)cc(OC)c1OC,39.4% (inactive),
CCOCCc1nn2c(=O)cc(COC(=O)CNC(=O)c3ccc(C(C)(C)C)cc3)nc2s1,-31.7% (inactive),
Cc1ccc(C(=O)Nc2c(C(=O)NC(C)(C)C)oc3ccccc23)cc1,-5.94% (inactive),
O=C(O)C1=C/C(=C/C=[N+]2c3cc(O)c(O[C@H]4OC(CO)[C@@H](O)[C@@H](O)[C@@H]4O)cc3C[C@@H]2C(=O)[O-])C[C@H](C(=O)O)N1 (stereo partly specified),-20.6% (inactive),
Cc1nn(CC(=O)N2CCN(c3cccc(C(F)(F)F)c3)CC2)c(=O)c2cc3sccc3n12,-15.7% (inactive),
CCCN(CCC)CCCNC(=O)Cn1cc2c(n1)-c1c(oc(C(=O)N3CCCC3)c1C)CC2,-28.1% (inactive),
Clc1cccc(Cc2c(-c3cccc(Cl)c3)nc3ccc(Cl)cn23)c1,,10 µM (active)
O=C1/C(=C\c2ccc([N+](=O)[O-])cc2)CS(=O)(=O)C/C1=C/c1ccc([N+](=O)[O-])cc1,,6.31 µM (active)
CCOc1cc(C2C(C(=O)Nc3ccc(OC)cc3)=C(C)Nc3nc(SC)nn32)ccc1O (stereo unspecified),0.0326% (inactive),
Cc1ccc(S(=O)(=O)N(CC(=O)N/N=C/c2ccc(F)cc2)c2cccc3cccnc23)cc1,-1.79% (inactive),
CCS(=O)(=O)N1CCc2cc(C(=O)N3CCN(c4ccccc4OC)CC3)ccc21,-25.2% (inactive),
Cc1ccc(NC(=O)Nc2nnc(-c3ccncc3)s2)cc1,,11.2 µM (active)
CN(c1ccccc1)S(=O)(=O)c1cc(C(=O)Nc2nc3ccccc3[nH]2)ccc1Cl,-7.35% (inactive),
CCOc1ccc(C(NC(=O)c2cc(OC)c(OC)c(OC)c2)c2cc(Cl)c3cccnc3c2O)cc1 (stereo unspecified),-19.5% (inactive),
O=C(NC1=CC(=O)c2ccccc2C1=O)c1ccccc1,,10 µM (active)
Cc1onc(-c2ccc(F)cc2F)c1C(=O)Nc1cccc(C(F)(F)F)c1,,12.6 µM (active)
C[C@@H]1C(c2ccc(F)cc2)=NN(c2ccc(Br)cc2)[C@H]1C(=O)N1CCOC1=O,,14.1 µM (active)
COc1cc(OC)c(NC(=O)Cc2ccc(-n3c(C)nc4cccnc43)cc2)cc1Cl,0% (inactive),
C=C1C(=O)[C@]23C[C@H]1CCC2[C@@]1(C)C(C[C@@H]3O)[C@](C)(C(=O)O)CC[C@@H]1O (stereo partly specified),,10 µM (active)
CCOC(=O)c1ccc(NC(=O)CC2C(=O)N(c3cccc(OC)c3)C(=O)N2C2CCCCC2)cc1 (stereo unspecified),-42.9% (inactive),
O=C(NC(c1ccc(Cl)cc1)c1cnccn1)C1CCN(Cc2ccc(Cl)cc2)CC1 (stereo unspecified),2.45% (inactive),

# Source: PubChem BioAssay AID588855 (National Center for Advancing Translational Sciences (NCATS), 2011)
